Reference: PubChem BioAssay (EPA / NIEHS)
Records with an inconclusive call do not appear. Calls of active or inactive are those of the source. How the source made its calls, unless noted: active means hit-call score of the fitted dose curve at least 0.9, where 1 is the maximum; inconclusive means response in the unintended direction; inactive means score below 0.9.

Test system: not listed separately
Experiment: CCTE_Mundy_HCI_iCellGluta_NOG_NeuronCount: CCTE's Neurite Outgrowth Assay in iCellGluta cells for Neuron Count, Mundy Lab (AID 2284340);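 further: cells fixed about 48 h after compound addition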
Method in brief: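 Neuron count read by automated high-content imaging of Hoechst 33342 and betaIII-tubulin/Alexa Fluor-488 labelling in human iPSC glutamatergic neurons. Activity fitted relative to DMSO.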

Row | SMILES | outcome | AC50
1 | N#CCCNCCC#N | inactive | –
2 | CC(C)Cc1ccc(C(C)C(=O)O)cc1 (centres undefined) | inactive | –
3 | c1ccc2scnc2c1 | inactive | –
4 | N[C@@H](CCC(=O)O)C(=O)O | inactive | –
5 | CCCCC(CC)COC(=O)COc1ccc(Cl)cc1C (centres undefined) | – | 39 µM (active)

Test system: not listed separately
Experiment: CCTE_Mundy_HCI_iCellGluta_NOG_NeuriteCount: CCTE's Neurite Outgrowth Assay in iCellGluta cells for Neurite Count, Mundy Lab (AID 2284342);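 further: chemical exposure about 48 hours starting 2 hours after plating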
Description: CCTE_Mundy_HCI_iCellGluta_NOG is a multiplexed, cell-based-readout assay that uses iCell GlutaNeurons from FUJIFILM Cellular Dynamics, Inc. (FCDI), human glutamatergic enriched neurons derived from induced pluripotent stem (iPS) cells, with measurements taken at 50.33 hours after chemical dosing in a microplate: 96-well plate.CCTE_Mundy_HCI_iCellGluta_NOG_NeuriteCount is one of four components of the CCTE_Mundy_HCI_iCellGluta_NOG assay. It measures neurite outgrowth related to number of neurites using High Content Imaging of fluorescently labelled markers.Data from the assay component CCTE_Mundy_HCI_iCellGluta_NOG_NeuriteCount was analyzed at the endpoint CCTE_Mundy_HCI_iCellGluta_NOG_NeuriteCount in the positive analysis fitting direction relative to DMSO as the negative control and baseline of activity. Using a type of morphology reporter, loss-of-signal activity can be used to understand developmental effects.
Exposure starts 2 hours post-plating by adding 10 ul of the working solution to 90 ul of media in the wells for a 1/10 dilution. Forty-eight hours after chemical treatment cells are fixed by direct addition of 100 ul of warm (37C) Dulbecco's phosphate buffered saline (DPBS) fixative solution containing 8% paraformaldehyde, 8% sucrose, and 0.1% of 3 mg/ml Hoechst 33342 into each well. Primary antibodies are prepared by dilution in Immunocytochemical Staining Buffer (ISB), 10X Dulbecco's PBS, 0.1% Saponin, 5% Bovine Serum Albumin, 0.5% NaN3 (Sodium Azide) and betaIII-tubulin (rabbit anti-betaIII-tubulin, 1:800) followed by Alexa Fluor-488 secondary (1:500) to label neuronal cell bodies and neurites. A Cellomics ArrayScan VTi HCS Reader is used for automated image acquisition and analysis of neurite outgrowth.

Row | SMILES | outcome | AC50
6 | N#CCCNCCC#N | inactive | –
7 | CC(C)Cc1ccc(C(C)C(=O)O)cc1 (centres undefined) | inactive | –
8 | c1ccc2scnc2c1 | inactive | –
9 | N[C@@H](CCC(=O)O)C(=O)O | inactive | –
10 | CCCCC(CC)COC(=O)COc1ccc(Cl)cc1C (centres undefined) | – | 32.2 µM (active)

Test system: SERPINA7 (gene 6906)
Experiment: CCTE_GLTED_hTBG: CCTE's human Thyroxine-binding Globulin (TBG) Inhibition Assay, Great Lakes Toxicology and Ecology Division (GLTED) Lab (AID 2284343);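 further: active chemicals lower fluorescence versus DMSO baseline by displacing probe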
Method in brief: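 hTBG + test chem, 2 h; ANSA probe displacement; fluorescence readout ex380/em475; DMSO = neg ctrl/baseline; cell-free.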

Row | SMILES | AC50
11 | CCCCCCCCOC(=O)c1ccc(O)cc1 | 7.24 µM (active)
12 | O=C(O)C(F)(F)C(F)(F)C(F)(F)C(F)(F)C(F)(F)C(F)(F)C(F)(F)C(F)F | 73.1 µM (active)
13 | O=S(=O)(O)c1cc(S(=O)(=O)O)c2c(N=Nc3ccccc3)c(O)ccc2c1 | 33.9 µM (active)
14 | O=C(O)c1ccccc1O | 50 µM (active)
15 | CCCCCCOc1ccc(O)cc1 | 33.7 µM (active)
16 | O=c1cc(-c2ccc(O)cc2)oc2cc(O)cc(O)c12 | 38.2 µM (active)
17 | CCCCCCCCCCCCOCCOS(=O)(=O)O | 50 µM (active)

Test system: not listed separately
Experiment: CCTE_Padilla_ZF_Score.Craniofacial: CCTE's 144 Hour Post-fertilization zebrafish Assay Score for Craniofacial Malformation, Padilla Lab (AID 2284405; active means hit-call score of the fitted dose curve at least 0.9, where 1 is the maximum; inactive means score below 0.9)
Description: CCTE_Padilla_ZF_Phenotype_Score is a whole embryo, multiplexed assay using zebrafish ova exposed for 144 hours post fertilization on a 96-well plate.CCTE_Padilla_ZF_Score.Craniofacial is one of one assay component(s) measured or calculated from the CCTE_Padilla_ZF_Phenotype_Score assay. It is designed to make measurements of zebrafish development as detected with brightfield microscopy of developing zebrafish embryos.Data from the assay component CCTE_Padilla_ZF_Score.Craniofacial was analyzed into 1 assay endpoints. This assay endpoint, CCTE_Padilla_ZF_Score.Craniofacial, was analyzed in the positive analysis fitting direction relative to DMSO as the negative control and baseline of activity. Using a type of viability reporter, gain-of-signal activity can be used to understand changes in developmentals as they relate to the whole embryo. To generalize the intended target to other relatable targets, this assay endpoint is annotated to the zebrafish development intended target family, where the subfamily is craniofacial morphogenesis.
Zebrafish husbandry: Wild type adult zebrafish (Danio rerio; undefined outbred stock obtained from Aquatic Research Organisms, Hampton, NH, 03842) were housed in an AAALAC-approved animal facility at 28C with a 14:10 h light: dark cycle (lights on at 08:30 h). Adult fish (2-3 females per male; density = 15-20 adults per tank) were kept in one of several 9-liter (L) flow-through colony tanks (Aquaneering Inc., San Diego, CA). All adults in a colony tank were placed in a 2 L (static) breeding tank (Aquatic Habitats, Apopka, FL) one hour prior to light onset. Typically, adults from two to three colony tanks were mated on the same day. Two hours after light onset the adults were returned to the colony tank. All embryos were gathered from each breeder tank, pooled, and placed in a 28C water bath for 2 h, followed by two washes with 0.06% bleach (v/v) in 10% Hanks' Balanced Salt Solution (13.7 mM NaCl 0.54 mM KCl, 25 uM Na2HPO4, 130 uM CaCl2 100 um MgSO4 and 420 um NaHCO3,), hereafter referred to as Hanks' solution, for 5 min in order to remove any residual bacteria or fungi. Immediately following washing, the embryos were examined, and healthy embryos were separated from dead or unfertilized eggs and moved into fresh Hanks'. Chemical exposures: Zebrafish embryos were exposed in 96-well plates. Between 6- and 8-hours post fertilization (hpf), healthy embryos (with chorions) were transferred, one embryo per well, into 96 well (0.5 mL) microtiter plates (Cell Culture-Treated, Flat-Bottom Microplate 96 well [Corning Costar, Kennebunk, ME; Cat 09-761-145]) filled with 200 uL of Hanks' solution. A random number generator was used to assign the order in which the rows of embryos were plated in 96 well plates each week. After plating, the embryos were dosed with 0.8 uL of the chemical dosing solution then immediately sealed with AlumaSeal II (Excel Scientific Inc, Victorville, CA) to prevent volatilization of the chemicals, and then placed in a leakproof secondary container. These containers were placed in an incubator maintained on a 14:10 h light: dark cycle at 26C for rearing. On 5 dpf, live larvae were gently moved out of the plate with test chemicals and into a new 96 well mesh plate (Millipore Corp., Bedford, MA) with just the Hanks' solution. Once within the mesh well plate, the animals were rinsed with 400 uL of fresh Hanks' three times, and then the plates were covered with a non-adhesive material (Microseal A, BioRad, Hercules, CA), plate lid added, and then plate sides wrapped in Parafilm (PM992, Bermis Company, Neenah, WI), and returned to the incubator. […]

Row | SMILES | outcome | AC50
18 | C=C(C)C(=O)OCCC(F)(F)C(F)(F)C(F)(F)C(F)(F)C(F)(F)C(F)(F)C(F)(F)C(F)(F)F | inactive | –
19 | O=C(O)C(F)(F)C(F)(F)C(F)(F)C(F)(F)C(F)(F)C(F)(F)C(F)(F)C(F)F | inactive | –
20 | OCC(F)(OC(F)(F)C(F)(OC(F)(F)C(F)(F)C(F)(F)F)C(F)(F)F)C(F)(F)F (centres undefined) | – | 34.8 µM (active)
21 | C=C(F)C(=O)OC(C(F)(F)F)C(F)(F)F | inactive | –
22 | O=S(=O)(O)C(F)(F)C(F)(F)OC(F)(F)C(F)(F)F | inactive | –
23 | O=C(O)C(F)(F)OC(F)(F)C(F)(F)OC(F)(F)C(F)(F)C(F)(F)C(F)(F)F | inactive | –

Test system: not listed separately
Experiment: CCTE_Padilla_ZF_Score.Edema: CCTE's 144 Hour Post-fertilization zebrafish Assay Score for Edema Malformation, Padilla Lab (AID 2284406; active means hit-call score of the fitted dose curve at least 0.9, where 1 is the maximum; inactive means score below 0.9)
Method in brief: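 Wild-type zebrafish embryos, one per well in Hanks' solution, dosed at 6-8 hpf, sealed and reared at 26C on a 14:10 h cycle; rinsed on 5 dpf. At 6 dpf, blinded assessors scored edema by stereomicroscopy.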

Row | SMILES | outcome
24 | C=C(C)C(=O)OCCC(F)(F)C(F)(F)C(F)(F)C(F)(F)C(F)(F)C(F)(F)C(F)(F)C(F)(F)F | inactive
25 | O=C(O)C(F)(F)C(F)(F)C(F)(F)C(F)(F)C(F)(F)C(F)(F)C(F)(F)C(F)F | inactive
26 | OCC(F)(OC(F)(F)C(F)(OC(F)(F)C(F)(F)C(F)(F)F)C(F)(F)F)C(F)(F)F (centres undefined) | inactive
27 | C=C(F)C(=O)OC(C(F)(F)F)C(F)(F)F | inactive
28 | O=S(=O)(O)C(F)(F)C(F)(F)OC(F)(F)C(F)(F)F | inactive
29 | O=C(O)C(F)(F)OC(F)(F)C(F)(F)OC(F)(F)C(F)(F)C(F)(F)C(F)(F)F | inactive
